ST2 inh: blocks human ST2 binding to IL-33. AlphaLISA ST2-Fc/biotin-IL-33 interaction, 1 h. inhibition, % for hits at 17 µM. 2.3% of 78,000 active. AID 1259354; in the data active = inhibition above about 30%
Target sequence (Q01638 whole entry, looked up): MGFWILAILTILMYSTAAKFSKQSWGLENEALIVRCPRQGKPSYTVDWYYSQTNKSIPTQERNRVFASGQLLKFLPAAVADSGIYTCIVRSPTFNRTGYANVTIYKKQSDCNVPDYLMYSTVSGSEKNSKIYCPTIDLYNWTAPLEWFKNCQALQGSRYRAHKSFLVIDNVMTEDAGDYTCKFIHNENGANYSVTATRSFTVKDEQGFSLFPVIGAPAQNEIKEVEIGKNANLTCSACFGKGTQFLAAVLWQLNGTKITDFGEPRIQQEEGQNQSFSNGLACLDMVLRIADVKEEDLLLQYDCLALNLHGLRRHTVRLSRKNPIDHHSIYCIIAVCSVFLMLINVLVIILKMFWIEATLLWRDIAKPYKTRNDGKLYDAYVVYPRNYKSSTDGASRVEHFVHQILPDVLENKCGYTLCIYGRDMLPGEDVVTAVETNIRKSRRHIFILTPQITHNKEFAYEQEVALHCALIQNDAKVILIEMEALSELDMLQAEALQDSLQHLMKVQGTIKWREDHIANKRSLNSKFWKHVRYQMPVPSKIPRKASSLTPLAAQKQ
A number is an active result; i = inactive. The sample as a whole holds a higher share of hits than the screen did.

SMILES	ST2 inh
COc1cc(C2N(Cc3ccccc3)CCN2Cc2ccccc2)ccc1O	i
CC(C)C1Oc2ccc(Cl)cc2C2CC(c3cccs3)=NN21 (stereo not given)	34.0%
COc1ccc(C2=CC(=O)Nc3ccccc3S2)cc1	i
COc1cccc(C2C(N3C(=O)c4ccccc4C3=O)C(=O)N2c2ccc(C)c(F)c2)c1 (stereo not given)	i
O=C(O)C(O)CCc1ccc(O)cc1 (stereo not given)	i
Cc1ccc(S(=O)(=O)N=C(N)c2ccccc2)cc1	i
O=C1CCN(C(=O)c2nn(CCc3ccccc3)c3c2CN(C(=O)Cc2cccs2)CC3)CCN1	33.0%
CCn1cc(C(=O)N2CCCCC2)c(=O)c2cc(S(=O)(=O)N3CC(C)CC(C)C3)ccc21 (stereo not given)	i
CCC(=O)Nc1c(C(=O)OC)sc2ccccc12	i
CC(C)Cc1ncc2c(n1)CN(C(=O)c1cccc(-n3cnnc3)n1)C2	i
CSC(C)C(=O)NCc1cccnc1Oc1c(C)cccc1C (stereo not given)	i
COc1ccccc1NC1=CC(=NS(=O)(=O)c2ccc(F)cc2)c2ccccc2C1=O	95.0%
Cc1c(S(=O)(=O)N2CCN(c3cc(-c4ccccc4)ncn3)CC2)cnn1C(F)F	i
O=c1oc(-c2cc([N+](=O)[O-])ccc2Cl)nc2ccc(Br)cc12	i
COC(=O)c1cccc(NC(=S)N[C@H]2CO[C@H]3[C@@H]2OC[C@@H]3n2nnnc2Oc2cccc(N(C)C)c2)c1	i
O=C1NC(=O)/C(=C/c2ccc([N+](=O)[O-])cc2)S1	i
COc1cccc(C2C(N3C(=O)c4ccccc4C3=O)C(=O)N2c2ccc(C)c(C)c2)c1 (stereo not given)	i
O=C(O)Cn1nnc(-c2ccc3c(c2)OCO3)n1	i
c1ccc(CCn2c3ccccc3c3nnc(SCCN4CCOCC4)nc32)cc1	i
C(=C\c1cnc2n[nH]nc2c1)/c1ccccc1	i
CCOc1ccc2oc(-c3cc(Br)cc4c3OCOC4)c(N)c(=O)c2c1	i
COc1cccc(CNC(=O)CSc2nc(-c3ccc4c(c3)OCO4)nc3cc(=O)[nH]n23)c1	i
COc1cc2c(cc1OC)C(C(=O)N1CCCCC1)C1c3ccccc3CCN1C2=O (stereo not given)	i
O=C(CSc1ncn[nH]1)Nc1ccccc1Br	i
CC(=O)C1=C(O)C(=O)N(c2cccc(C)c2)C1c1ccccc1 (stereo not given)	i
SMILES	ST2 inh
CC(C)Oc1cccc(C(=O)Nc2ccc(-c3nc4ncccc4o3)cc2)c1	32%
Cc1cc2nc(Cc3cccc(F)c3)c(=O)n(C)c2cc1C	i
Cc1cccc(C)c1OCC(=O)Nc1ccccc1	i
CC1=N/C(=C\c2ccc(Br)cc2)C(=O)O1	i
COc1ccccc1NS(=O)(=O)c1ccc(Oc2ccc([N+](=O)[O-])cc2)cc1	i
NC(=O)c1csc(N2CCOC(C(F)(F)F)C2)n1 (stereo not given)	i
COc1ccc(C2=C/C(=C/c3cccc(OC)c3OC)C(=O)O2)c(OC)c1	34.0%
Cc1ccccc1NC1=CC(=NS(=O)(=O)c2ccc(F)cc2)c2ccccc2C1=O	77.0%
CCn1c(/C=C/c2cccnc2)nc2ccccc2c1=O	96%
CCCCOc1cccc(N=Cc2c(C)[nH]n(-c3ccccc3)c2=O)c1	36%
O=C1Nc2ccc(Br)cc2/C1=C/c1cccc(F)c1	30.0%
CNC(=O)c1ccc(-c2cc(NCCN(C)C)nc3[nH]ccc23)o1	i
Cc1ccc(C(=O)Nc2ccccc2C)cc1	i
Cc1cc([N+](=O)[O-])nn1CCCC(=O)Nc1ccc(Br)cc1	i
COc1cc(C2CC(c3ccccc3O)=NN2)ccc1O (stereo not given)	32%
N#CC1=C(N)Oc2n[nH]c(-c3ccc(F)cc3)c2C1c1ccc2c(c1)OCO2 (stereo not given)	i
COc1cc(/C=C2/SC(=O)NC2=O)ccc1O	i
COc1cc(/C=C/CO)ccc1O[C@@H]1O[C@H](CO)[C@@H](O)[C@H](O)[C@H]1O	i
NS(=O)(=O)c1ccc(NC(=O)C2CCN(C(=O)Cc3ccccc3)CC2)cc1	i
O=c1c2sccc2n(Cc2cccc([N+](=O)[O-])c2)c(=O)n1-c1ccc(F)cc1F	i
COc1ccccc1Nc1cc(C(F)(F)F)nc2c(OC)ccc(OC)c12	39%
COc1c(Br)cc(Br)cc1/C=C1\C(=O)N(c2ccccc2)N=C1C	i
CSc1cccc(NC(=O)CSC2=NS(=O)(=O)c3ccccc32)c1	i
COc1cccc(/C=C2\C(=O)Nc3ccc(Br)cc32)c1OC	i
O=C(Nc1ccccc1F)c1cc2c(=O)n3ccccc3nc2s1	i
SMILES	ST2 inh
CC(C)(C)c1cc(CN2CCc3[nH]cnc3C2c2ccsc2)[nH]n1 (stereo not given)	i
COCCC(=O)N1CCC2(CC1)CN(Cc1ccc(Cl)cc1)CCN2C	i
CC(=O)c1ccc(NC(=O)O[C@@H]2CO[C@H]3[C@@H]2OC[C@@H]3NC(=S)Nc2ccccc2)cc1	41%
COc1ccccc1NC1=NC2CS(=O)(=O)CC2S1 (stereo not given)	i
Cc1nn(-c2ccccn2)c2c1C(=O)/C(=C/Nc1ccc([N+](=O)[O-])cc1Br)CC2	i
CCc1c(C#N)c(SCC(=O)c2cc3ccccc3oc2=O)nc2c1CCC2	i
Cc1nc(CCN)cc(NCC(O)c2ccccc2)n1 (stereo not given)	i
O=C1NC[C@@H](CCC(=O)N2CCOCC2)N2C[C@@H](NC(=S)NCc3ccco3)C[C@@H]12	i
N#Cc1cc2c(=O)n3ccccc3nc2n(CCc2ccccc2)c1=N	i
O=c1oc(-c2cc([N+](=O)[O-])ccc2Cl)nc2ccc(I)cc12	i
Cc1ccc(C)n1-c1ccc(C(=O)O)c(C(=O)O)c1	88%
COc1cccc(F)c1-c1ccc(-c2nc(C)no2)cn1	i
CCN(CC)CCNC(=O)c1cc2cc3ccc(C)cc3nc2s1	i
CC(C)c1cc(C(=O)NC(Cn2ccnc2)C(C)C)nc2ncnn12 (stereo not given)	30%
CCOCCCNC(=O)c1cc2c(=O)n3ccccc3nc2n1C	i
C=CCOC(=O)C1=C(C)NC(=O)NC1c1cccc(OCC)c1 (stereo not given)	i
CCOC(=O)c1sc2nc(C)nc(Nc3cc(Cl)ccc3OC)c2c1C	i
CCOc1ccc(-c2nc3s/c(=C\c4ccc(C)o4)c(=O)n3n2)cc1	i
Cc1c(Cl)cccc1N1C(=O)Nc2cc(Cl)c(Cl)cc2N1O	i
COCc1cc(C)nc(SCc2ccccc2Cl)c1C#N	i
CCNC(=O)N1C[C@@H]2OCC(=O)N(Cc3ccc(OC)cc3)[C@@H]2C1	i
CCOC(=O)C1(CCc2ccccc2)CCCNC1 (stereo not given)	i
O=C1NC(c2cccc(Br)c2)Nc2ccccc21 (stereo not given)	i
Cc1ccc2ccc(C(Nc3ccccn3)c3cccnc3)c(O)c2n1 (stereo not given)	i
CCc1cc2c(=O)c(-c3nc4ccccc4s3)coc2cc1OC	i

Compound activity (PubChem)
